Drawing on PubChem BioAssay (EPA / NIEHS), this text covers outcome and AC50 for three compounds.

Active and inactive are the calls of the source. The calls were made as follows: active = hit-call score of the fitted dose curve at least 0.9, where 1 is the maximum; inactive = score below 0.9.

Read-out in assay [1]: TIMP metallopeptidase inhibitor 1 (TIMP1), TIMP1 (gene 7076)
Put plainly: BSK_hDFCGF_TIMP1: BioMAP Diversity Plus: hDFCGF Assay for TIMP metallopeptidase inhibitor 1 (TIMP1) Biomarker Activity (AID 2283062). Conditions: primary human foreskin fibroblasts; actives raise or lower the signal. An outline of the steps: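 Primary human foreskin fibroblasts in the hDFCGF system were dosed with compound for 24 h, then TIMP-1 was measured by ELISA. Activity was fitted bidirectionally relative to DMSO control; parallel SRB staining assessed cytotoxicity.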

Read-out in assay [2]: Monokine induced gamma interferon (MIG), CXCL9 (gene 4283)
Put plainly: BSK_hDFCGF_MIG: BioMAP Diversity Plus: hDFCGF Assay for Monokine induced gamma interferon (MIG) Biomarker Activity (AID 2283063). Conditions: primary human foreskin fibroblasts; actives raise or lower the signal. Put shortly: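 ELISA read-out of MIG from primary human dermal fibroblasts 24 h post-dosing. Gain or loss of signal fitted bidirectionally, DMSO as baseline.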

Read-out in assay [3]: Matrix Metallopeptidase 1 (MMP1), MMP1 (gene 4312)
Nature of the assay: BSK_hDFCGF_MMP1: BioMAP Diversity Plus: hDFCGF Assay for Matrix Metallopeptidase 1 (MMP1) Biomarker Activity (AID 2283064). Conditions: primary human foreskin fibroblasts; actives raise or lower the signal. Put shortly: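 hDFCGF primary fibroblasts (human foreskin); chemical added; 24 h; MMP1 by ELISA; bidirectional fit vs DMSO.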

Read-out in assay [4]: Vascular cell adhesion molecule 1 (VCAM1), VCAM1 (gene 7412)
Nature of the assay: BSK_hDFCGF_VCAM1: BioMAP Diversity Plus: hDFCGF Assay for Vascular cell adhesion molecule 1 (VCAM1) Biomarker Activity (AID 2283065).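 As to AC50: VCAM-1 protein level quantified by ELISA after 24 h chemical exposure.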 The following applies: primary human foreskin fibroblasts; actives raise or lower the signal. An outline of the steps:
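Primary human foreskin fibroblasts (hDFCGF system) were dosed with chemical and VCAM-1 was measured by ELISA 24 h later. Bidirectional curve fitting used DMSO as negative control and activity baseline.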

Read-out in assay [5]: Plasminogen activator inhibitor-1 (PAI1), SERPINE1 (gene 5054)
Nature of the assay: BSK_hDFCGF_PAI1: BioMAP Diversity Plus: hDFCGF Assay for Plasminogen activator inhibitor-1 (PAI1) Biomarker Activity (AID 2283066). The following applies: primary human foreskin fibroblasts; actives raise or lower the signal. Put shortly: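 Primary dermal fibroblasts (human foreskin), hDFCGF system; compound 24 h; PAI-1 by ELISA; bidirectional fit vs DMSO control.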

Read-out in assay [6]: Intercellular Adhesion Molecule 1 (ICAM1), ICAM1 (gene 3383)
Nature of the assay: BSK_KF3CT_ICAM1: BioMAP Diversity Plus: KF3CT Assay for Intercellular Adhesion Molecule 1 (ICAM1) Biomarker Activity (AID 2283067). The following applies: primary human keratinocytes with fibroblasts; actives raise or lower the signal. An outline of the steps:
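Human keratinocyte plus foreskin fibroblast primary co-culture was exposed to chemical for 24 h. ICAM-1 was then quantified by ELISA, and the data were fit bidirectionally against DMSO as the negative control and baseline.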

Read-out in assay [7]: Interferon-gamma inducible Protein 10 (IP10), CXCL10 (gene 3627)
Nature of the assay: BSK_KF3CT_IP10: BioMAP Diversity Plus: KF3CT Assay for Interferon-gamma inducible Protein 10 (IP10) Biomarker Activity (AID 2283068). Conditions: primary human keratinocytes with fibroblasts; actives raise or lower the signal. Put shortly:
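Human keratinocyte plus foreskin fibroblast primary co-culture exposed to test chemical for 24 h; IP-10 measured by ELISA. Concentration-response fitted bidirectionally against DMSO control as baseline.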

Assay [8] in a line: BSK_KF3CT_SRB: Viability Assessment in the BioMAP Diversity Plus: KF3CT Assay (AID 2283069).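 Also: total protein by sulforhodamine B staining as a cytotoxicity measure; read 24 h after compound addition; fitted for both signal gain and loss against DMSO baseline.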 Conditions: primary human keratinocytes with fibroblasts. An outline of the steps: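 Keratinocytes co-cultured with foreskin fibroblasts (human primary); chemical added, 24 h; fix 10% TCA, stain 0.1% SRB, A560. Bidirectional fit vs DMSO.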
Read-out in assay [9]: Interleukin-1 alpha (IL1a), IL1A (gene 3552)
Nature of the assay: BSK_KF3CT_IL1a: BioMAP Diversity Plus: KF3CT Assay for Interleukin-1 alpha (IL1a) Biomarker Activity (AID 2283070). The following applies: primary human keratinocytes with fibroblasts; actives raise or lower the signal. An outline of the steps: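 Chemicals were dosed onto co-cultured human keratinocytes and foreskin fibroblasts, IL-1a was quantified by ELISA at 24 h, and activity was fitted in both directions relative to DMSO controls.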

Read-out in assay [10]: TIMP metallopeptidase inhibitor 2 (TIMP2), TIMP2 (gene 7077)
Nature of the assay: BSK_KF3CT_TIMP2: BioMAP Diversity Plus: KF3CT Assay for TIMP metallopeptidase inhibitor 2 (TIMP2) Biomarker Activity (AID 2283071). Conditions: primary human keratinocytes with fibroblasts; actives raise or lower the signal. Put shortly:
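Cells: human keratinocytes co-cultured with foreskin fibroblasts. Treat with chemical, 24 h. Measure TIMP-2 by ELISA; fit curves bidirectionally vs DMSO baseline.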

Read-out in assay [11]: Transforming growth factor beta 1 (TGFb1), TGFB1 (gene 7040)
Put plainly: BSK_KF3CT_TGFb1: BioMAP Diversity Plus: KF3CT Assay for Transforming growth factor beta 1 (TGFb1) Biomarker Activity (AID 2283072). Conditions: primary human keratinocytes with fibroblasts; actives raise or lower the signal. An outline of the steps: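 Primary human skin cells (keratinocytes, foreskin fibroblasts) were co-cultured, exposed to test chemical and sampled at 24 h. TGF-b1 levels were measured by ELISA and fitted bidirectionally relative to DMSO.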

Read-out in assay [12]: C-C motif chemokine 2 (Homo sapiens) (UniProt P13500)
Nature of the assay: BSK_KF3CT_MCP1: BioMAP Diversity Plus: KF3CT Assay for Monocyte Chemoattractant Protein 1 (MCP1/CCL2) Biomarker Activity (AID 2283073). The following applies: primary human keratinocytes with fibroblasts; actives raise or lower the signal. Put shortly:
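Human keratinocyte plus foreskin fibroblast primary co-culture exposed to chemical for 24 h. MCP-1 levels measured by ELISA. Bidirectional curve fitting relative to DMSO negative control as baseline.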

Read-out in assay [13]: Matrix Metallopeptidase 9 (MMP9), MMP9 (gene 4318)
Put plainly: BSK_KF3CT_MMP9: BioMAP Diversity Plus: KF3CT Assay for Matrix Metallopeptidase 9 (MMP9) Biomarker Activity (AID 2283074).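 As to AC50: MMP9 protein level quantified by ELISA in the co-culture.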 Conditions: primary human keratinocytes with fibroblasts; actives raise or lower the signal. An outline of the steps: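 Human keratinocyte/foreskin fibroblast co-culture; compound added; 24 h; MMP-9 by ELISA; bidirectional fit vs DMSO baseline.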

Read-out in assay [14]: urokinase plasminogen activator (uPA), PLAU (gene 5328)
Nature of the assay: BSK_KF3CT_uPA: BioMAP Diversity Plus: KF3CT Assay for urokinase plasminogen activator (uPA) Biomarker Activity (AID 2283075). Conditions: primary human keratinocytes with fibroblasts; actives raise or lower the signal. An outline of the steps: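 ELISA readout of uPA, analyzed for signal gain or loss relative to DMSO, from a human primary keratinocyte–foreskin fibroblast co-culture measured 24 h after chemical treatment.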

Read-out in a further assay: CD40, CD40 (gene 958)
Put plainly: BSK_LPS_CD40: BioMAP Diversity Plus: LPS Assay for CD40 Biomarker Activity (AID 2283076). Conditions: primary human HUVEC with PBMC; actives raise or lower the signal. Put shortly: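 Primary human umbilical vein endothelial cells co-cultured with peripheral blood mononuclear cells, LPS-stimulated, were dosed with chemical and read 24 h later. CD40 levels were measured by ELISA and fitted bidirectionally against DMSO as negative control and baseline.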

Read-out in assay [15]: E-selectin (Homo sapiens) (UniProt P16581)
Put plainly: BSK_LPS_Eselectin: BioMAP Diversity Plus: LPS Assay for Eselectin Biomarker Activity (AID 2283077). Conditions: primary human HUVEC with PBMC; actives raise or lower the signal. Put shortly:
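Human umbilical vein endothelial cells co-cultured with peripheral blood mononuclear cells under LPS stimulation; E-selectin measured by ELISA 24 h after chemical dosing. Activity fitted bidirectionally against DMSO as negative control and baseline.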

Read-out in assay [16]: Interleukin-8 (IL8), CXCL8 (gene 3576)
Nature of the assay: BSK_LPS_IL8: BioMAP Diversity Plus: LPS Assay for Interleukin-8 (IL8) Biomarker Activity (AID 2283078). Conditions: primary human HUVEC with PBMC; actives raise or lower the signal. Put shortly: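 Human umbilical vein endothelial cells co-cultured with PBMC were stimulated with LPS; IL-8 levels were measured by ELISA 24 h after chemical dosing. Activity was fitted bidirectionally against DMSO as negative control and baseline.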

Assay [17] in a line: BSK_LPS_SRB: Viability Assessment in the BioMAP Diversity Plus: LPS Assay (AID 2283079).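 Also: total protein by sulforhodamine B absorbance as a cytotoxicity measure; measured one day after compound addition; fitted in both directions against DMSO so loss or gain of signal counts.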 The following applies: primary human HUVEC with PBMC. An outline of the steps:
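Human umbilical vein endothelial cells co-cultured with PBMC (LPS system) were dosed for 24 h. Total protein was stained with 0.1% sulforhodamine B after 10% TCA fixation, read at 560 nm, and fitted bidirectionally against DMSO baseline.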

Read-out in assay [18]: Interleukin-1 alpha (IL1a), IL1A (gene 3552)
Nature of the assay: BSK_LPS_IL1a: BioMAP Diversity Plus: LPS Assay for Interleukin-1 alpha (IL1a) Biomarker Activity (AID 2283080). The following applies: primary human HUVEC with PBMC; actives raise or lower the signal. An outline of the steps: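 Human umbilical vein endothelial cells co-cultured with peripheral blood mononuclear cells were LPS-stimulated and exposed to test chemicals for 24 h. IL-1 alpha was quantified by ELISA, with bidirectional curve fitting against DMSO as the negative control and baseline.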

Read-out in assay [19]: Monocyte Chemoattractant Protein-1 (MCP1), CCL2 (gene 6347)
Put plainly: BSK_LPS_MCP1: BioMAP Diversity Plus: LPS Assay for Monocyte Chemoattractant Protein-1 (MCP1) Biomarker Activity (AID 2283081).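 As to AC50: co-culture stimulated with LPS; secreted MCP-1 protein quantified by ELISA in culture supernatant.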 Conditions: primary human HUVEC with PBMC; actives raise or lower the signal. Put shortly: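 HUVEC plus PBMC co-culture (human primary cells, LPS system) exposed to test chemical for 24 h; MCP-1 measured by ELISA. Bidirectional curve fitting against DMSO baseline; parallel SRB total-protein staining flags overt cytotoxicity.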

Chain of E-selectin (Homo sapiens) (P16581 whole entry, looked up): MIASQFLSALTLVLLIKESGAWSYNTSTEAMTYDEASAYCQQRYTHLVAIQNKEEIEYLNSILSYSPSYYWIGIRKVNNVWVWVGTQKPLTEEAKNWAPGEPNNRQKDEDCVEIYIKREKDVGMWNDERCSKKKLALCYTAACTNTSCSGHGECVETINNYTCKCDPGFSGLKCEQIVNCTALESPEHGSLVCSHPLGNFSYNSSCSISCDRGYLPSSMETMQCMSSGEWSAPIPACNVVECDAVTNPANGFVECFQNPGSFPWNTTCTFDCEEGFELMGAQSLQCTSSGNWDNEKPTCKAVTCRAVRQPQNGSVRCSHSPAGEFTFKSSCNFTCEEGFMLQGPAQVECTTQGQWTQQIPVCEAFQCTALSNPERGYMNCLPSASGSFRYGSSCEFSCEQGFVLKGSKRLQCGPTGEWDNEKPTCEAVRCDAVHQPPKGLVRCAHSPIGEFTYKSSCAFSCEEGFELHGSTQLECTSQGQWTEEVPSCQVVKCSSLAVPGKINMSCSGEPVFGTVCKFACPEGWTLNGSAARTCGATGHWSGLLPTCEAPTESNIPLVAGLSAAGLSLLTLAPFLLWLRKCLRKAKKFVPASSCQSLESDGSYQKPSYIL

`CCOCCOCCOCCO`: the outcome in assay [1], in assay [2], in [3], in [4], in assay [5] and in assay [6] was inactive. Besides, the result in [7], in assay [8], in [9], in [10], in [11] and in assay [12] was inactive. In addition, the outcome is “inactive” in assay [13]; “inactive” in assay [14]; “inactive” with CD40, CD40 (gene 958); “inactive” in [15]; “inactive” in [16]; “inactive” in assay [17]. Moreover, the outcome in [18] and in assay [19] was inactive.

Broadly, the AC50 is the midpoint of the concentration-response curve, whichever way the signal moves. As to `CCc1cc(SCc2sc(-c3ccc(C(F)(F)F)cc3)nc2CN2CCN(c3ccc(OC)cc3)CC2)ccc1OCC(=O)O`, the AC50 in [1] is 2.53 µM (active); in assay [2] it was 3.38 µM (active); in assay [3], 1.8 µM (active); in assay [4], 3.57 µM (active); in [5], 3.17 µM (active); in assay [6], 7.27 µM (active). Also, the half-maximal activity concentration (AC50) in [7] was 3.58 µM (active); in assay [8], 3.42 µM (active); in assay [9], 7.25 µM (active); in [10] it was 7.31 µM (active); in assay [11] it was 4.39 µM (active); in assay [12], 4.26 µM (active). In addition, the AC50 in [13] was 4.08 µM (active); in [14], 5.22 µM (active); with CD40, CD40 (gene 958), 6.6 µM (active); in assay [15] it was 14.8 µM (active); in assay [16] it was 33.6 µM (active); in [17], 13.4 µM (active). Also, the AC50 in assay [18] was 30.6 µM (active); in [19] it was 12.3 µM (active).

`Cn1c(=O)c2c(ncn2C)n(C)c1=O`: the outcome in [1], in assay [2], in assay [3], in assay [4], in [5] and in [6] was inactive. Also, the result in assay [7], in [8], in [9], in assay [10], in assay [11] and in assay [12] was inactive. Also, the outcome in assay [13] was “inactive”; in assay [14], “inactive”; with CD40, CD40 (gene 958), “inactive”; in assay [15], “inactive”; in assay [16] it was “inactive”; in assay [17] it was “inactive”. Also, the outcome in [18] and in [19] was inactive.
